Columns and labels:
Assay in all cases: DAPPL (digital affinity profiling via proximity ligation, sequencing); 10 mM Tris-HCl pH 7.5, 50 mM NaCl, 1 mM DTT, 4% glycerol, room temperature, 30 min; GST-TFs on glutathione beads, 16-mer random dsDNA library, 0.1% formaldehyde crosslink after washing; high values mean tight binding
FEV = molecular target: T1, FEV (Homo sapiens, UniProt Q99581 1-238); details: protein: recombinant; tags: N-terminal GST; dsDNA, one strand shown
T1 sequence: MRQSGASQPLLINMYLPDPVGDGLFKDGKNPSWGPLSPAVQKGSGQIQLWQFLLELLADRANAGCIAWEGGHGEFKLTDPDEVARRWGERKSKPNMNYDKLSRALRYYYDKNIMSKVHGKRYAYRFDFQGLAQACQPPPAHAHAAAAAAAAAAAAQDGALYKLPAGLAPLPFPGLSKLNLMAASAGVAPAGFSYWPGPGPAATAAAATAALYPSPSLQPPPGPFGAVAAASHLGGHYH
In short: (§1)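 In yeast, human transcription factors were expressed with a GST fusion, then pulled down on glutathione beads and given DNA barcodes. Pooled with a tag-only sample, they were exposed to 200 nmole of a 16-mer random double-stranded DNA library (Tris/NaCl/DTT/glycerol buffer, room temperature, 30 min), washed, crosslinked with 0.1% formaldehyde, proximity-ligated using BsaI/T4 ligase for 1 h at 37 °C, PCR-amplified and read on an Illumina NextSeq500. Each hexamer's frequency of reads for a factor, divided by the matching frequency for the tag-only sample, gives the binding signal.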

ETV5 = ETV5 (Homo sapiens, UniProt P41161 1-510); details: protein: recombinant; tags: N-terminal GST; dsDNA, one strand shown
Chain of ETV5 (P41161 whole entry): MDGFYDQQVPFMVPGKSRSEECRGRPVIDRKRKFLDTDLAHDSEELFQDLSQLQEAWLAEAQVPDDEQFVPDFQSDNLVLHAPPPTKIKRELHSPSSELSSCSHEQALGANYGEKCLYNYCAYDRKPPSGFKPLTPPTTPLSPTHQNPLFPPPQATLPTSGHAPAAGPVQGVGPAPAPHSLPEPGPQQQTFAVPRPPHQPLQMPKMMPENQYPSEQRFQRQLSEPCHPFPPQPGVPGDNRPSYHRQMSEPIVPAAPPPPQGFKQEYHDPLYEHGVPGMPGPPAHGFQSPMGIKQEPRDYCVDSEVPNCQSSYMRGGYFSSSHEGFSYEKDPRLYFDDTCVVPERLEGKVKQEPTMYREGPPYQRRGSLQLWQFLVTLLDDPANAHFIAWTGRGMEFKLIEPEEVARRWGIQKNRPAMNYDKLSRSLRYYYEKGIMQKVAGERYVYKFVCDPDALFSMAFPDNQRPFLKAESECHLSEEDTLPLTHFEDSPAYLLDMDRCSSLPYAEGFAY
In short: as §1

HSF1 = HSF1 (Homo sapiens, UniProt Q00613 1-529); details: protein: recombinant; tags: N-terminal GST; chain copies: 3; dsDNA, one strand shown
Chain of HSF1 (Q00613 whole entry): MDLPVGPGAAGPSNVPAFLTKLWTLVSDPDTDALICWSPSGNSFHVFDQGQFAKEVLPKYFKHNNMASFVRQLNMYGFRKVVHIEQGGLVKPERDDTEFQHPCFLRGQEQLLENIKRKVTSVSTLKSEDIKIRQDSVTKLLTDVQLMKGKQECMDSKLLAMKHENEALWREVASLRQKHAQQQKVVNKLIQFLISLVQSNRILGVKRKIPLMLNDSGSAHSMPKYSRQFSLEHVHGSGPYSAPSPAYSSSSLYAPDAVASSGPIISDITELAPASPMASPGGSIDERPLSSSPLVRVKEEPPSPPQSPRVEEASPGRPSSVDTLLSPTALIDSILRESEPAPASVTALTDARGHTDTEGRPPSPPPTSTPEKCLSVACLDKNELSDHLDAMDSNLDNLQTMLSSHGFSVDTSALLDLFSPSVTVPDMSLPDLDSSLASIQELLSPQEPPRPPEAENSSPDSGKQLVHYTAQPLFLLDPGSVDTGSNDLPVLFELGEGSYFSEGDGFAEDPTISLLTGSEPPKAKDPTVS
In short: as §1

SPIC = molecular target: T2, SPIC (Homo sapiens, UniProt Q8N5J4 1-248); details: protein: recombinant; tags: N-terminal GST; dsDNA, one strand shown
T2 sequence: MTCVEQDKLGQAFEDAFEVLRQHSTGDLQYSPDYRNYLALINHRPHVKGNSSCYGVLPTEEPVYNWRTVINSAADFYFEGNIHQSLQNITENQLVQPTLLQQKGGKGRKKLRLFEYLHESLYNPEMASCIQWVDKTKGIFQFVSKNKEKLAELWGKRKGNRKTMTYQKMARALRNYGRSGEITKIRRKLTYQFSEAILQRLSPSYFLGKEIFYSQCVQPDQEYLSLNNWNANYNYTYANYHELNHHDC
In short: as §1

ELF4 = ELF4 (Homo sapiens, UniProt Q99607 1-663); details: protein: recombinant; tags: N-terminal GST; dsDNA, one strand shown
Chain of ELF4 (Q99607 whole entry): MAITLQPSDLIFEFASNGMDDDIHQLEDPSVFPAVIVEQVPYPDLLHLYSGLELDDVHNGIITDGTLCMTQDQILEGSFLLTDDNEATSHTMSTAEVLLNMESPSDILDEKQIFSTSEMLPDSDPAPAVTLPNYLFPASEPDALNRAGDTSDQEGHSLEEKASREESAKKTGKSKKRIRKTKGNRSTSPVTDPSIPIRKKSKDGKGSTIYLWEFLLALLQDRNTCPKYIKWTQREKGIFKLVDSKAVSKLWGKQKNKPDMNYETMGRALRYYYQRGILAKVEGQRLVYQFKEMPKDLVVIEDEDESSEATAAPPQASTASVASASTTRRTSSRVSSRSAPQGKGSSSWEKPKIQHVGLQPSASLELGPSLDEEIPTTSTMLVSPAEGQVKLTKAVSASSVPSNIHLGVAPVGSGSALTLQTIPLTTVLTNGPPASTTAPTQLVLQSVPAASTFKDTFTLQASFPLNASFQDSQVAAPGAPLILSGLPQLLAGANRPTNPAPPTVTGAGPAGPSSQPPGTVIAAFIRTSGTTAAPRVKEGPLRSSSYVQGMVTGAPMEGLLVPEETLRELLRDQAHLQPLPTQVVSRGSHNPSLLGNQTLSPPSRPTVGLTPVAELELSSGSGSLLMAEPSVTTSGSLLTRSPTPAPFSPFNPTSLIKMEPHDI
In short: as §1

ELK4 = molecular target: T3, ELK4 (Homo sapiens, UniProt P28324-2 1-405); details: protein: recombinant; tags: N-terminal GST; dsDNA, one strand shown
T3 sequence: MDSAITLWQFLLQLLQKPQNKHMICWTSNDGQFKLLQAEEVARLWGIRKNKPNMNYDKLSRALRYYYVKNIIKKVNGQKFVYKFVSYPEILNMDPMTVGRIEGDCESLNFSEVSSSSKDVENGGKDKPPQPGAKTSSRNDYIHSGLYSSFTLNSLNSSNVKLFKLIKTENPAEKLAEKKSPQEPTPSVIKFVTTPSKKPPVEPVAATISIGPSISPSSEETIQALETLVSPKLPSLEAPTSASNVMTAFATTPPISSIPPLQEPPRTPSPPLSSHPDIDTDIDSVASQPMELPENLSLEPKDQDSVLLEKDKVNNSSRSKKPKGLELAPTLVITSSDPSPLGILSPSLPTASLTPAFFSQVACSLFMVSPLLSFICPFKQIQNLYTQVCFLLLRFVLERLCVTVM
In short: as §1

ETV2 = molecular target: T4, ETV2 (Homo sapiens, UniProt O00321 1-342); details: protein: recombinant; tags: N-terminal GST; dsDNA, one strand shown
T4 sequence: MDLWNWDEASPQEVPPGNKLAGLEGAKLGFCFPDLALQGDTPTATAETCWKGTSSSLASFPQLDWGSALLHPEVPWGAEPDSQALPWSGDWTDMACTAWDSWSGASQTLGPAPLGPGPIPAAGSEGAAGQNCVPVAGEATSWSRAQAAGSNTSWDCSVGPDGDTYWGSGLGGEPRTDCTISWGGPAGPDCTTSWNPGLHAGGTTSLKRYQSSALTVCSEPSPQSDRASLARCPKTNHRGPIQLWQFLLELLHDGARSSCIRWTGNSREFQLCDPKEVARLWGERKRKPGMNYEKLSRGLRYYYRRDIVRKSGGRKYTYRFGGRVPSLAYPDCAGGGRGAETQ
In short: as §1

ELF3 = molecular target: T5, ELF3 (Homo sapiens, UniProt P78545 1-371); details: protein: recombinant; tags: N-terminal GST; dsDNA, one strand shown
T5 sequence: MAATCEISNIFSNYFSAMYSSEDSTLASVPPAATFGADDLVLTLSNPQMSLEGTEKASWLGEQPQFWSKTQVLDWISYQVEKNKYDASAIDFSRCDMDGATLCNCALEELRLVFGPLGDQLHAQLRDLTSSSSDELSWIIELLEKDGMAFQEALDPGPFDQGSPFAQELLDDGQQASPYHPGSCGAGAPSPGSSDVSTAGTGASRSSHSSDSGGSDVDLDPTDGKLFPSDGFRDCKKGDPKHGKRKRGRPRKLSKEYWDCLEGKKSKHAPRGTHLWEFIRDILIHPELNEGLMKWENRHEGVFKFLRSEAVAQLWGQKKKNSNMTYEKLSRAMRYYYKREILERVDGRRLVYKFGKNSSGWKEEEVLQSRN
In short: as §1

Question: For TGACCA, which binding signal (FEV) is on record?
Answer: The binding signal was 1.22 fold enrichment (6-mer frequency, TF over GST control).

Question: And the binding signal (ETV5)?
Answer: Its binding signal is 1.23 fold enrichment (6-mer frequency, TF over GST control).

Question: And the binding signal (HSF1)?
Answer: The binding signal was 1.05 fold enrichment (6-mer frequency, TF over GST control).

Question: What about the binding signal (SPIC) of the same sequence?
Answer: The binding signal was 1.06 fold enrichment (6-mer frequency, TF over GST control).

Question: And the binding signal (ELF4)?
Answer: Its binding signal is 1.29 fold enrichment (6-mer frequency, TF over GST control).

Question: And the binding signal (ELK4)?
Answer: Its binding signal is 1.29 fold enrichment (6-mer frequency, TF over GST control).

Question: What about the binding signal (ETV2) of the same sequence?
Answer: The binding signal was 1.17 fold enrichment (6-mer frequency, TF over GST control).

Question: What about the binding signal (ELF3) of the same sequence?
Answer: Its binding signal is 1.11 fold enrichment (6-mer frequency, TF over GST control).
